The term AC50 denotes the midpoint of the concentration-response curve, whichever way the signal moves.

Active and inactive are the calls of the source. How the source made its calls: active means hit-call score of the fitted dose curve at least 0.9, where 1 is the maximum; inactive means score below 0.9.

The experiment is described as follows: ATG_CRE_CIS: Attagene CIS-FACTORIAL HepG2 Assay for human cAMP Responsive Element (CRE) binding protein 3 (AID 2282926). Conditions: HepG2 CRE cis-reporter, Attagene multiplexed mRNA; actives raise or lower the signal. As for the experimental part:
ATG_CIS is a cell-based, multiplexed-readout assay that uses HepG2, a human liver cell line, with measurements taken at 24 hours after chemical dosing in a 24-well plate.ATG_CRE_CIS is one of 52 assay component(s) measured or calculated from the ATG_CIS assay. It is designed to make measurements of mRNA induction, a form of inducible reporter, as detected with fluorescence intensity signals by Reverse transcription polymerase chain reaction (RT-PCR) and Capillary electrophoresis technology.Data from the assay component ATG_CRE_CIS was analyzed into 1 assay endpoint. This assay endpoint, ATG_CRE_CIS, was analyzed with bidirectional fitting relative to DMSO as the negative control and baseline of activity. Using a type of inducible reporter, measures of mRNA for gain or loss-of-signal activity can be used to understand the reporter gene at the transcription factor-level as they relate to the gene CREB3. Furthermore, this assay endpoint can be referred to as a primary readout, because this assay has produced multiple assay endpoints where this one serves a reporter gene function. To generalize the intended target to other relatable targets, this assay endpoint is annotated to the dna binding intended target family, where the subfamily is basic leucine zipper.
Human liver HepG2 cells are transiently transfected with multiple reporter transcription units (MRTUs) in 6-well plates using FuGene 6 reagent (Roche; 3 ml FuGene/1 mg DNA). The MRTU constructs are regulated by a cis-regulating element (promoter). […] A major difference between the CIS and TRANS system is that in CIS activities of endogenous TFs are measured, whereas the TRANS assay evaluates changes in activities of exogenous, chimeric NR-Gal4 proteins. […] At the end of 24 hour incubation, total RNA was isolated using TriZol reagent (Invitrogen). The isolated RNA is then reverse-transcribed using oligo(dT) primer and Mo-MLV reverse transcriptase (Invitrogen) with DNAse I (Ambion) treatment for 30 min. The one-tenth of the produced cDNA was amplified by PCR using Taq DNA polymerase (Invitrogen) and two reporter sequence-specific primers. The PCR products were fluorescently labeled by primer extension with 6-arboxyfluorescein (6-FAM) 5'-labeled reporter sequence-specific primer (2 min at 95 C, 20 s at 68 C and 10 min at 72 C) and these products were digested with 5U of HpaI (New England Biolabs) for 2h at 37 C. The fragments were purified using Qiaquick PCR columns (Qiagen), analyzed on an ABI 3130xL genetic analyzer (Applied Biosystems) with peak positions identified by using a set of X-rhodamine (ROX)-labeled MapMarker1000 molecular weight standards (BioVentures). The raw capillary electrophoresis data was processed using Attagraph software (Attagene).
As for `CCCCCC(C)=O`, the compound was called inactive.
As for `CCCC1O[C@@H]2C[C@H]3[C@@H]4CCC5=CC(=O)C=C[C@]5(C)[C@H]4[C@@H](O)C[C@]3(C)[C@]2(C(=O)CO)O1` (stereo not given in full), the compound was classed as inactive.
Regarding `CCCCCCCCC=CCCCCCCCC1=NCCN1CCO`, the call was inactive.
Take `CC(=O)C(C)O` (stereo not given): the result was inactive.
Same read-out and setting: the result for `O=c1[nH]c(=O)c2cn[nH]c2[nH]1` reads “inactive”; that for `CC(C)(C)C1=CC(=O)C(C(C)(C)C)=CC1=O`, “inactive”; that for `Cc1ccc(OC(=O)c2ccccc2O)cc1`, “inactive”.
On to `O=P(O)(O)O`, for which the outcome was inactive.
Turning to `CC(C)CC(C)CC(O)CC(C)C` (stereo not given), the compound was called inactive.
With `C=Cc1ccc(C(C)(C)C)cc1`, the compound was classed as inactive.
With `COc1ccccc1N=Nc1c(S(=O)(=O)O)cc2cc(S(=O)(=O)O)cc(NC(C)=O)c2c1O`, the result was inactive.
Take `Cc1[nH]c(=O)c(C#N)cc1-c1ccncc1`: the compound was called inactive.
Regarding `Oc1ccc2cc(SSc3ccc4cc(O)ccc4c3)ccc2c1`, the half-maximal activity concentration (AC50) was 62 µM (active).
On to `CCCC(C)C(O)CC` (stereo not given), for which the compound was called inactive.
On to `CC(O)C1CCCCC1` (stereo not given), for which the compound was classed as inactive.
For the compound `CCCCCCC(C)Nc1ccc(Nc2ccccc2)cc1` (stereo not given), the outcome was inactive.
Consider `CC1(C)C(=O)N(Cl)C(=O)N1Br`, for which the compound was classed as inactive.
On to `C[Si](C)(C)O[Si](C)(C)C`, for which the call was inactive.
The same measure, in the same setting: the result for `CC(=O)CC(=O)Nc1ccc(C)cc1C` reads “inactive”.
For the compound `CC=CC=CCOC(=O)C(C)C`, the compound was classed as inactive.
Take `Cc1c(Cl)cccc1[N+](=O)[O-]`: the compound was classed as inactive.
Consider `C=CCCCCCCCCCC`, for which the result was inactive.
Still for that read-out and setting: with `CCCCC1(COC(=O)CCC(=O)O)C(=O)N(c2ccccc2)N(c2ccccc2)C1=O` the entry was “inactive”; with `O=C(O)CNc1ccccc1`, “inactive”.
Regarding `Cc1ncc[nH]1`, the result was inactive.
With `O=C(Nc1ccc2c(c1)Cc1ccccc1-2)C(F)(F)F`, the compound was called inactive.
Turning to `CC(=O)CC(=O)Nc1ccccc1`, the compound was classed as inactive.
As for `O=C(O)CCCCCCCCC(=O)O`, the outcome was inactive.
In the case of `CCOC(=O)[C@@H](C)Oc1ccc(Oc2nc3ccc(Cl)cc3o2)cc1`, the result was inactive.
In the case of `Cc1ncc([N+](=O)[O-])n1CCO`, the compound was classed as inactive.
For `CCc1cc(C(C)(C)C)c(O)c(C(C)(C)C)c1`, the compound was called inactive.
Regarding `CS(C)=O`, the compound was classed as inactive.
Turning to `CCCCC(CC)C(=O)OC(C)C` (stereo not given), the result was inactive.
For `O=c1c(O)c(-c2ccc(O)cc2)oc2cc(O)cc(O)c12`, the call was inactive.
With `OCCCCC(O)CO` (stereo not given), the compound was called inactive.
As to `CN1C(=O)c2ccccc2C1=O`, the compound was called inactive.
In the case of `CCc1ccc(O)cc1`, the call was inactive.
In the case of `CCCC(=O)C(CC)Sc1ccoc1C` (stereo not given), the AC50 was 25.7 µM (active).
Take `C[C@H]1O[C@@H](O[C@H]2[C@@H](O)C[C@H](O[C@H]3[C@@H](O)C[C@H](O[C@H]4CC[C@@]5(C)[C@H](CC[C@@H]6[C@@H]5C[C@@H](O)[C@]5(C)[C@@H](C7=CC(=O)OC7)CC[C@]65O)C4)O[C@@H]3C)O[C@@H]2C)C[C@H](O)[C@@H]1O`: the concentration at half-maximal activity (AC50) is 0.0776 µM (active).
As for `C1=CC2C3C=CC(C3)C2C1` (stereo not given), the outcome was inactive.

For the origin of these results see PubChem BioAssay (EPA / NIEHS).
